The values that follow come from PubChem BioAssay (NCATS).

For assay [1], the target named is Rap guanine nucleotide exchange factor 4 (Homo sapiens) (UniProt Q8WZA2). Description: Confirmatory qHTS for agonist of cAMP-regulated guanine nucleotide exchange factor 4 (EPAC2) (AID 1645884). For activation: % is set by controls: 0 for no effect and ±100 for the full control effect.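 Note: nucleotide exchange releases bodipy-GDP from Rap1 and this lowers its fluorescence; nearly all actives have a fitted effect of over 65% in size.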 Note: potency is the fitted concentration of half-maximal effect. For orientation: In qHTS, concentration-response curves come from the screen itself.
Assay [2] shares this target. Nature of the assay: Confirmatory qHTS for antagonist of cAMP-regulated guanine nucleotide exchange factor 4 (EPAC2) (AID 1645885). Note: % is set by controls: 0 for no effect and ±100 for the full control effect; nearly all actives have a fitted effect of over 25% in size.
Assay [3] deals with Rap guanine nucleotide exchange factor 3 (Homo sapiens) (UniProt O95398). Nature of the assay: Counterscreen qHTS for antagonist of cAMP-regulated guanine nucleotide exchange factor 3 (EPAC1) (AID 1645888).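 Note: fluorescence loss as bound BODIPY-GDP is released from Rap1B; % of control where 0% means no effect.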 The essentials:
(§1)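 Rap1B–BODIPY-GDP (250 nM) with 50 uM GDP; compounds pin-transferred to 9.74 nM–152 uM final (activator) or from 7.32 nM upwards (inhibitor). Fluorescence Ex/Em 480/540 nm read at 5 and 30 min, then after adding cAMP or buffer, at room temperature.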

Assay [4] shares this target. Description: Confirmatory qHTS for agonist of cAMP-regulated guanine nucleotide exchange factor 3 (EPAC1) (AID 1645881).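 Note: EPAC1 catalysed release of BODIPY-GDP from Rap1B seen as fluorescence loss; 100% = effect of cAMP agonist control; nearly all actives have a fitted effect of over 75% in size.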
Assay [5] shares this target. Description: Counterscreen qHTS for agonist of cAMP-regulated guanine nucleotide exchange factor 3 (EPAC1) (AID 1645889). Note: % of control where 0% means no effect; nearly all actives have a fitted effect of over 40% in size. Summed up: as §1

Inconclusive results are not listed. A number with no mark means an inactive call. The source made the active and inactive calls. Calls come from the whole dose curve; as a rule, active = well fitted curve in the direction sought with a large enough effect; inconclusive = small, poorly fitted or top-dose-only effect, or another doubt; inactive = no such curve, though single readings can be large; an effect the other way counts as inactive or inconclusive.

Rap guanine nucleotide exchange factor 3 (Homo sapiens), sequence (O95398 whole entry, looked up): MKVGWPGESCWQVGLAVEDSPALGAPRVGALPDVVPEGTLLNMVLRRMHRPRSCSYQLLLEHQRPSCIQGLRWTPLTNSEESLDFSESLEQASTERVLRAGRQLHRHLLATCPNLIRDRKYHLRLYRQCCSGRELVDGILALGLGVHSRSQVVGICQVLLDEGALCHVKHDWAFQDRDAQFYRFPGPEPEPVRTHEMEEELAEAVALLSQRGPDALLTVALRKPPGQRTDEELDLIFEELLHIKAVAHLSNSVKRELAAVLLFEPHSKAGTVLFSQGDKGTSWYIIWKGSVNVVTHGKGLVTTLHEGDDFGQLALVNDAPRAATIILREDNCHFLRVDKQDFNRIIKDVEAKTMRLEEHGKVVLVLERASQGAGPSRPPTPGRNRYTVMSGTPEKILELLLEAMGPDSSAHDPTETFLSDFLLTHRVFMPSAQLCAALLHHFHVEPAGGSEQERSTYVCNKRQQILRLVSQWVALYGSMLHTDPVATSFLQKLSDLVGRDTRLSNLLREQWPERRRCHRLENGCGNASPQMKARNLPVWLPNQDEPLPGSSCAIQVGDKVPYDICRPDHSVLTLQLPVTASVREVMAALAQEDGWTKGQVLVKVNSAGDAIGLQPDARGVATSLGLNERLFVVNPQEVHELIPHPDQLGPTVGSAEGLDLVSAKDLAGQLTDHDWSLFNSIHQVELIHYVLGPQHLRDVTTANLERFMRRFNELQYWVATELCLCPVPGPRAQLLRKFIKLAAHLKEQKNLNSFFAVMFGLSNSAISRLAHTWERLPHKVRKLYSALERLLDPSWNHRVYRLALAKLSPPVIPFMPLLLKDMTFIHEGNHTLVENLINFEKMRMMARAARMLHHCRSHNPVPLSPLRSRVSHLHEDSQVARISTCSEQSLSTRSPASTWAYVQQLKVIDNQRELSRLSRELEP
Rap guanine nucleotide exchange factor 4 (Homo sapiens), sequence (Q8WZA2 whole entry, looked up): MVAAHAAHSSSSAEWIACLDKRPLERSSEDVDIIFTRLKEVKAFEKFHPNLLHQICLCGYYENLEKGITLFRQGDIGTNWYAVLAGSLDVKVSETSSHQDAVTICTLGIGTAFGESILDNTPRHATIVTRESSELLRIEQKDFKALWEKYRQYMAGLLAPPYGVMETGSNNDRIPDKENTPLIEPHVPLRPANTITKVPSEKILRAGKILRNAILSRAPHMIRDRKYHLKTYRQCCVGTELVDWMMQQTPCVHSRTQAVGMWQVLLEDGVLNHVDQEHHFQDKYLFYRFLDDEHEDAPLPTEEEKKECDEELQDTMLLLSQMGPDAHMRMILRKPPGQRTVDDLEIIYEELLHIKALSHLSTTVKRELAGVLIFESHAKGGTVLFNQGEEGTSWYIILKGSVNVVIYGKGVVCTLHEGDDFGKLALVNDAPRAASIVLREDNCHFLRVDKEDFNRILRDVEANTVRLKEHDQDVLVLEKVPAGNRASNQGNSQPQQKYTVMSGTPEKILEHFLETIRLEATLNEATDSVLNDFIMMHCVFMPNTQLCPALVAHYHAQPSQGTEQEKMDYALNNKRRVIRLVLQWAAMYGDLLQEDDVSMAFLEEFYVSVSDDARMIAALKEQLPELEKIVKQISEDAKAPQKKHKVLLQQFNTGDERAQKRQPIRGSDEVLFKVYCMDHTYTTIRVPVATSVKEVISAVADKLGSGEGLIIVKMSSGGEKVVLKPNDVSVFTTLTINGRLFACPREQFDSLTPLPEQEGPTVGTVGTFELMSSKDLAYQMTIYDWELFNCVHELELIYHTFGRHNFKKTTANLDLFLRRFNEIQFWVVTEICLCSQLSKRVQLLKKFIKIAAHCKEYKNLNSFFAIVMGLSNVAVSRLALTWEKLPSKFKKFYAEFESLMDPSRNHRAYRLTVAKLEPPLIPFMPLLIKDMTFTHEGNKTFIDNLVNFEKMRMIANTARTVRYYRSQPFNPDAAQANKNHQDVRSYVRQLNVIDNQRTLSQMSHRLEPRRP

Consider `COc1ccc2cc(-c3nc(Cl)c4c5c(sc4n3)CCCC5)c(=O)oc2c1`, for which the Potency entry in assay [1], in assay [2] and in assay [3] was “inactive” each time.
With `Cc1ccc(N2C(=O)c3ccccc3C2Nc2ccccc2F)nc1` (configuration not stated), the activation in assay [1] is 11.4% [at 17.1 µM, percent relative to cAMP agonist control]. The Potency entry in assay [2] was “inactive”. The activity change, negative = inhibition in assay [3] was 13.9% [at 30.8 µM].
`O=C1Nc2ccccc2N=C(c2ccccc2)c2ccccc21`: the Potency entry in assay [4] was “inactive”. Besides, the activation in assay [5] is 39.2% [at 30.8 µM].
Regarding `COc1ccc(OC)c(C2=CC(=O)C[C@H](c3ccc4c(c3)OCO4)C2)c1`, the activation in assay [1] is 11.2% [at 17.1 µM, percent relative to cAMP agonist control]. For the same compound, the Potency result in assay [2] was “inactive”. For the same compound, the activity change, negative = inhibition in assay [3] was -6.17% [at 30.8 µM].
With `CCc1nc2c(OCc3ccc(C(F)(F)F)cc3)cccn2c1N(C)C(=O)C1CC1`, the Potency result in assay [4] and in assay [5] was “inactive” each time.
`O=C(c1ccccc1Br)N(Cc1ccccc1)c1ccccc1`: the activation in assay [1] was 0.0919% [at 17.1 µM, percent relative to cAMP agonist control]. The Potency entry in assay [2] was “inactive”. Moreover, the activity change, negative = inhibition in assay [3] is -1.15% [at 30.8 µM].
Regarding `O=C(O)CCN1C(=O)/C(=C\c2cccc(OCC(=O)Nc3ccc(Cl)cc3)c2)SC1=S`, the Potency result in assay [1], in assay [2] and in assay [3] was “inactive” throughout.
As for `O=C(N/N=C/c1ccc(O)c(O)c1)C1c2ccccc2Oc2ccccc21`, the Potency entry in assay [1], in assay [2] and in assay [3] was “inactive” in each case.
`CCOC(=O)c1cc(-c2ccc(/C=C3/C(=O)N(c4ccc(C(=O)O)cc4)N=C3C)o2)ccc1Cl`: the Potency entry in assay [1], in assay [2] and in assay [3] was “inactive” in each case.
As to `COc1ccc2c(c1)C(SCC(=O)NCCc1ccc(Cl)cc1)CC(C)(C)O2` (configuration not stated), in assay [1], the activation is 12.3% [at 17.1 µM, percent relative to cAMP agonist control]. In assay [2], the Potency entry was “inactive”. Moreover, the activity change, negative = inhibition in assay [3] is 8.95% [at 30.8 µM].
With `O=C(CSc1ncnc2[nH]ncc12)Nc1cccc(Oc2ccccc2)c1`, the activation in assay [1] is 10.9% [at 17.1 µM, percent relative to cAMP agonist control]. In addition, the Potency result in assay [2] was “inactive”. In addition, in assay [3], the activity change, negative = inhibition is -9.96% [at 30.8 µM].
For `CCC(=O)N(CCC(c1ccco1)C(C)C)Cc1ccccc1` (configuration not stated), the Potency entry in assay [4] and in assay [5] was “inactive” throughout.
On to `Cc1cc(=O)n(Cc2ccccc2)c2c1c(C)nn2C`, for which the Potency result in assay [1], in assay [2] and in assay [3] was “inactive” each time.
Consider `O=C(Nc1cccc(C(F)(F)F)c1)C1Cc2c(-c3ccccc3)ccnc2O1` (configuration not stated), for which the activation in assay [1] is 3.96% [at 17.1 µM, percent relative to cAMP agonist control]. Also, in assay [2], the Potency entry was “inactive”. In assay [3], the activity change, negative = inhibition is -3.59% [at 30.8 µM].
Turning to `CCc1ccc(N=C2NC(=O)/C(=C/c3ccc(OCC(=O)O)c(OC)c3)S2)cc1`, the Potency result in assay [1], in assay [2] and in assay [3] was “inactive” each time.
As to `O=C(Nc1cc(S(=O)(=O)N2CCCCC2)ccc1O)c1ccccc1NS(=O)(=O)c1ccc(F)c(F)c1`, in assay [1], the Potency is 0.282 µM (active). Moreover, the Potency entry in assay [2] was “inactive”. Besides, the activity change, negative = inhibition in assay [3] was -23% [at 30.8 µM].
For `COc1ccc(CN(Cc2ccco2)C(=O)c2ccccc2F)cc1`, the Potency entry in assay [1], in assay [2] and in assay [3] was “inactive” each time.
With `Oc1ccc(NCc2cccc(OCc3ccc(F)cc3)c2)cc1`, in assay [1], the activation was 10.4% [at 17.1 µM, percent relative to cAMP agonist control]. For the same compound, the Potency entry in assay [2] is “inactive”. Further, the activity change, negative = inhibition in assay [3] was -11.4% [at 30.8 µM].
As to `Cc1nc(C)c(-c2csc(Nc3ccc(C(=O)O)c(O)c3)n2)s1`, the Potency result in assay [1], in assay [2] and in assay [3] was “inactive” in each case.
Regarding `Cc1nc2c3cc(F)ccc3n(Cc3ccccc3F)c2s1`, the activation in assay [1] was 1.97% [at 17.1 µM, percent relative to cAMP agonist control]. Besides, the Potency entry in assay [2] was “inactive”. In assay [3], the activity change, negative = inhibition is -7.48% [at 30.8 µM].
On to `CCOc1ccccc1Oc1nc(C)nc2c1oc1ccccc12`, for which the Potency entry in assay [1], in assay [2] and in assay [3] was “inactive” throughout.
For `Cc1ccc(C(=O)N(Cc2ccco2)Cc2sccc2C)cc1`, the Potency result in assay [1], in assay [2] and in assay [3] was “inactive” each time.
For `COc1cccc(/C=N/Nc2ccc(S(=O)(=O)Nc3ccccc3C(=O)O)cc2[N+](=O)[O-])c1O`, the activation in assay [1] is 3.64% [at 17.1 µM, percent relative to cAMP agonist control]; in assay [5], 20% [at 30.8 µM]. Moreover, the Potency entry in assay [2] was “inactive”. Besides, the activity change, negative = inhibition in assay [3] is -5.08% [at 30.8 µM].
Regarding `COc1cc(/C=C2\SC(=Nc3ccccc3)N(CCc3c[nH]c4ccccc34)C2=O)ccc1OC(C)C(=O)O` (configuration not stated), the Potency result in assay [1], in assay [2] and in assay [5] was “inactive” each time.
For the compound `N#Cc1ccc(CSc2nc(N)cc(N)n2)cc1`, the Potency in assay [1] was 112 µM (active). The Potency result in assay [3] and in assay [5] was “inactive” each time.
For `Cc1cc(Br)cn2c(Cc3ccsc3)c(-c3ccco3)nc12`, the activation was 5.83% [at 17.1 µM, percent relative to cAMP agonist control] in assay [1] and 27.6% [at 30.8 µM] in assay [5]. In addition, in assay [2], the Potency entry is “inactive”. Moreover, in assay [3], the activity change, negative = inhibition was 4.94% [at 30.8 µM].
